Screening results: PubChem BioAssay, University of Kansas High Throughput Screening Laboratory
The sample as a whole holds a higher share of hits than the screen did.
Pf apPOL block = Pf-apPOL inhibitors, biochemical, fluorescence; Plasmodium falciparum apicoplast DNA polymerase (apPOL); Recombinant Pf-apPOL, molecular beacon fluorescence, 1.5 h; inhibition, % at 10 µM; hit rate 0.25% among 210,000; AID 1794808, 2022
mHTT CaM bind = mutant huntingtin-calmodulin interaction inhibitors – biochemical, AlphaScreen, primary screen; AlphaScreen His-mHTT/GST-CaM binding, luminescence; inhibition, % at 15 µM; hit rate 3.6% among 190,000; AID 1671202, 2021;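 note: 0% = both proteins with DMSO and 100% = one protein alone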
* = called active by the depositor; / = not tested or not shown; ! = not active in a repeat. Cut-off read from the data, not from the text of the source: active = inhibition above about 50%; inactive = the rest.

SMILES	Pf apPOL block	mHTT CaM bind
Cn1ccnc1SCC(=O)c1ccc(O)c(O)c1	-1	-6
Fc1cccc(-c2nc(COc3ccc4c(c3)OCO4)no2)c1	0	-5
Brc1ccc(Nc2nc(NCc3ccco3)c3ccccc3n2)cc1	1	100*
CC(=O)N1CCN(C(=O)c2cc3cn(C(C)C)cc3s2)CC1	-1	13
O=C(Nc1nc2ccccc2s1)C1CC(=O)N(c2ccc(Br)cc2)C1 (centres undefined)	1	60*
CCC(=O)N1CCN(S(=O)(=O)c2ccc(C)cc2)C1c1ccccc1 (centres undefined)	-8	-10
OC(CN1CCN(c2ccccc2)CC1)Cn1c2ccccc2c2ccccc21 (centres undefined)	-5	12
O=C(NCc1cccs1)C1CCCN(c2ccc(-n3cccn3)nn2)C1 (centres undefined)	-6	57*
CCCSc1nc2nc3c(cc2c(=O)n1-c1ccc(OC)cc1)COC(C)(C)C3	5	1
O=C(Cc1ccc(F)cc1)N(Cc1ccsc1)C1CC1	-1	-16
Cc1[nH]nc(-c2cccc(Cl)c2)c1NC(=O)C1CCCC1	0	20
CC1=NOC(=O)/C1=C/c1ccc(OCc2ccc(C)cc2)c(Cl)c1	-5	33
CCN1CCN(c2ncc3c(n2)CCN(Cc2ccccc2)C3)CC1	-5	55*
Clc1ccc(C2=NN3C(C2)c2ccccc2OC3c2ccco2)cc1 (centres undefined)	-2	87*
CC1CN(C2=NC(=O)/C(=C/c3cn[nH]c3-c3ccccc3)S2)CC(C)O1 (centres undefined)	66*	3
CCCCC(=O)Nc1c2c(nn1-c1cccc(Cl)c1)CS(=O)(=O)C2	-1	-2
COc1ccc(C=C2Oc3cc(OC(C)=O)ccc3C2=O)cc1OC	-1	-2
Cc1ccc(CCNC(=O)CN2N=C(c3ccc(Cl)cc3)CCC2=O)cc1	-13	65*
COc1cccc(NC(=O)c2ccc([N+](=O)[O-])c(C)c2)c1	-3	-1
CC1(C)CC(=O)C2=C(C1)N=C1c3ccccc3C(=O)C1C2c1ccc(F)cc1 (centres undefined)	-2	62*
O=C(CSc1nccn1-c1ccc([N+](=O)[O-])cc1)Nc1cc(C(F)(F)F)ccc1Cl	-8	51*
O=c1cccnn1CCCNS(=O)(=O)c1ccc(F)c(C(F)(F)F)c1	-8	-14
COc1cc(C=C2Oc3c(ccc4c3CN(c3ccc5c(c3)OCO5)CO4)C2=O)cc(OC)c1OC	-1	59*
C=C(Br)Cn1c(COc2ccccc2)nc2ccccc21	-3	-17
CC(C)(C)c1cc(-c2cc(C(C)(C)C)c(O)c(C(C)(C)C)c2)cc(C(C)(C)C)c1O	-5	/
SMILES	Pf apPOL block	mHTT CaM bind
C=C[C@@H]1c2ccccc2N(S(=O)(=O)c2ccc(C)cc2)[C@H](c2ccc(C(F)(F)F)cc2)C1(C#N)C#N	-1	1
CCOc1cc(N2CCOCC2)c(OCC)cc1NC(C)=O	-5	/
O=C(NCc1ccccn1)C1Cc2ccccc2N2CCN(c3ccccc3)CC12 (centres undefined)	-12	38
Cc1c(CCCN)c2ccccc2n1-c1ccccc1	-6	50*
O=C(N=c1sccn1Cc1ccc(C(=O)N2CCCC2)cc1)c1ccccc1F	58*	7
CC(=O)Nc1ccc(S(=O)(=O)Nc2ccc3c(c2)oc2ccccc23)cc1	-6	45
COc1ccccc1CNC(=O)c1cc2c(n1C)CCN(Cc1ccccc1)C2	-3	20
O=C1CC(c2ccco2)CC2=C1C(c1ccccc1)C1=C(N2)c2ccccc2C1=O (centres undefined)	-7	28
CCOC(=O)c1ccccc1NC(=O)N1CC2CCCN2c2ccccc21 (centres undefined)	-1	68*
Cc1ccc(C2CC(c3ccccc3O)=NC3(CCN(C)CC3)N2)cc1 (centres undefined)	6	38
O=C(CCS(=O)(=O)c1ccc(Cl)cc1)Nc1nnc(Cc2ccc3c(c2)OCO3)o1	8	4
Cc1nc2c(oc3nc(-c4ccoc4)c4c(c32)CC(C)(C)OC4)c(-c2ccccc2)c1C(=O)O	-7	74*!
CC1(C)C2CCC1(C)C(OCC(O)CN1CCCCC1)C2 (centres undefined)	-2	-4
Cc1cc(C)nc(SCC(=O)Nc2nncs2)n1	-6	1
COC(=O)c1ccc(Oc2coc3cc(OC(=O)c4cccc([N+](=O)[O-])c4)ccc3c2=O)cc1	-1	-8
CC(C)CC(=O)N1CCc2c(c(C(=O)NCc3ccc(Cl)cc3)nn2C)C1	3	66*
CC(C)C1C(=O)N(Cc2cn(Cc3ccco3)nn2)CCS(=O)(=O)N1Cc1ccc(-c2ccccc2)cc1 (centres undefined)	-1	73*
O=C(/C=C/c1ccccc1)NC(Nc1cccnc1)C(Cl)(Cl)Cl (centres undefined)	0	31
O=C(Nc1ccc(F)cc1)O[C@@H]1C[C@H]2C[C@@H]1[C@H]1CCCCN1C2	-6	-2
O=C(Nc1ccc(OC(F)(F)F)cc1)Nc1cc(-c2cccs2)[nH]n1	-20	/
Cc1ccc(C2=NNC(c3ccc(F)cc3)S2)cc1 (centres undefined)	/	62*
COc1ccccc1CN1COc2ccc3c(c2C1)OC(=Cc1cccnc1)C3=O	-10	3
N#Cc1c([N+](=O)[O-])cc([N+](=O)[O-])cc1S(=O)(=O)Cc1ccccc1	-3	79*
Cc1ccc(NC(=O)c2csc(-c3ccc(C)n3C)n2)c(C)c1	1	-5
Cc1ccc(C)c(NC(=O)N2CCC(n3c(-c4ccco4)nc4cccnc43)C2)c1 (centres undefined)	-1	42
SMILES	Pf apPOL block	mHTT CaM bind
Cc1ccc(C(=O)N2CCC(c3nc(C(=O)N(C)C)c(C)o3)CC2)s1	-4	-3
CN(C)c1ccc(CNc2ccc3c(c2)ncn3C)cc1	-4	20
COc1ccccc1NC(=O)c1cc(S(=O)(=O)NCc2ccc(C)cc2)ccc1F	-6	14
CCOc1ccc(N2CC(c3nnc(NC(=O)Cc4cccc(F)c4)o3)CC2=O)cc1 (centres undefined)	16	3
O=Cc1cc(Cc2ccccc2)cc(Br)c1O	-3	100*
COc1ccc2c(c1)c(=O)c1ccccc1n2CC(=O)Nc1cccc(C(F)(F)F)c1	0	54*
Cc1ccc(CNC(=O)C2(C)CCCN(C(=O)Nc3cc(C)cc(C)c3)C2)cc1 (centres undefined)	-5	-7
Cc1nnc(SCC(=O)Nc2ncc(Br)cc2Br)[nH]c1=O	-2	-2
Cc1ccc(N2C(=O)NC3CC2(C)Oc2ccc(Cl)cc23)cc1Cl (centres undefined)	19	27
CC(C)c1ccc(N2CCC(C(=O)N(C)Cc3ccccc3)C2=O)cc1 (centres undefined)	-4	-5
Cc1ccccc1CN1C(=O)/C(=C/C(=O)NCCc2ccccc2)Sc2ccccc21	-16	51*
CC(=O)Nc1ccccc1/C=C/c1ccc2c(C)ccc(O)c2n1	-5	12
COc1ccccc1NC(=O)c1cc2c(n1C)CCN(Cc1ccc(F)cc1)C2	-2	63*
CCCNC1=C(N(C(C)=O)c2cccc(F)c2)C(=O)c2ccccc2C1=O	-15	27
O=C(c1cccc(F)c1)N1CCCC2(C1)Nc1ccccc1NC2=NC1CCCC1 (centres undefined)	-4	18
CSc1nnc(-c2ccco2)c(-c2ccco2)n1	-5	31
Cc1ccnc(N2CCC(C(=O)N3CCN(c4cccc(C(F)(F)F)c4)CC3)CC2)n1	-2	6
O=S(=O)(NCC1CCN(Cc2cccs2)CC1)c1ccc(F)c(Cl)c1	-6	-3
Cc1ccc(-n2cc3c(c(C#N)c2=N)CC(C)(C)CC3=O)cc1	-3	-2
CCCn1ncc(N2CCC(C(=O)NCc3ccc(F)cc3F)CC2)cc1=O	-10	2
